The target in the test is AMP-activated protein kinase, AMPK (Homo sapiens) (UniProt P54646+O43741+P54619+Q9UGJ0+Q9Y478+Q13131+Q9UGI9). Kind of test: AMP-dependent Kinase enzyme assay. An in vitro enzyme assay that detects ADP turnover that is directly proportional to AMPK activity. This uses naive AMPK that is activated during the assay with MK-8722. The class given is functional. On the set-up: scale not given: direction of the effect not stated beside the values. Conditions: 30 µM.

SMILES strings stand for the structures.

Take `CCOc1ccc(Cl)cc1CCNC(=O)c1ccc(=O)n(C)c1`: the Percent Effect was 7.18%.

Regarding `Cc1nccn1CCN1C(=O)CC2(CCCC2)CC1=O`, the Percent Effect was found to be 8.33%.

As for `CN(CCOc1ccc(C#N)cc1)CC1CCS(=O)(=O)C1` (stereo not given), the Percent Effect stood at 7.94%.

Consider `Nc1cc(-c2c[nH]nc2C2CCN(C(=O)C3CCCC3)C2)ccn1` (stereo not given), for which the Percent Effect was -6.9%.

As for `O=C1CCCCCN1Cc1nc(C2(c3ccc(F)cc3)CCOC2)no1` (stereo not given), the Percent Effect was found to be 8.29%.

In the case of `COc1cc(COCC2CCN(Cc3ccccn3)CC2)cc(OC)c1`, the Percent Effect is -0.77%.

With `Cc1ccc(-c2cc(CN(CC(N)=O)CC(C)C)on2)cc1`, the Percent Effect is -6.41%.

As for `Cc1ccc(-c2noc(C3CCN3C(=O)c3ccc(=O)[nH]n3)n2)s1` (stereo not given), the Percent Effect turned out to be 19.2%.

As for `CN([C@@H]1CC[C@@H](N2CCCC2)[C@@H]1O)S(=O)(=O)c1ccccc1`, the Percent Effect was -6.19%.

As to `Cc1cc(N2CCC(n3cc(CCCO)nn3)CC2)ccn1`, the Percent Effect worked out at 2.02%.

For `CC(=O)c1sc(C(NC(=O)c2ccccc2)C2CC2)nc1C` (stereo not given), the Percent Effect is -2.1%.

With `NC(=O)C1CCCN(Cc2ccc(C(=O)Nc3cnns3)cc2)C1` (stereo not given), the Percent Effect was found to be 5.32%.

Turning to `CC(=O)Nc1ccc(-c2ccccc2NC(=O)CN)cc1`, the Percent Effect is 17.8%.

As for `CC(C)c1cc(NC(=O)Cn2ccc(=O)c3ccccc32)[nH]n1`, the Percent Effect amounted to 4.99%.

With `CCN1CCC(CC(=O)NCCc2nc(O)cc(O)n2)CC1`, the Percent Effect was -0.635%.

As for `N#Cc1ccc(CNCCc2cc(F)cc3c2OCOC3)cc1`, the Percent Effect worked out at 4.17%.

As to `Cc1cc(C)c(C(=O)N(C)CCN(C)C(=O)OC(C)(C)C)[nH]1`, the Percent Effect is -0.277%.

Turning to `NC(=O)c1cn[nH]c1NC(=O)c1ccc2c(c1)OCO2`, the Percent Effect was 5.07%.

With `CC(C)[C@@H]1CN(C(=O)CCc2ccc(F)cc2)C[C@H]1C(=O)O`, the Percent Effect was -1.24%.

For `COc1ccc(S(=O)(=O)Nc2cccnc2-n2cncn2)cc1C`, the Percent Effect was -0.234%.

In the case of `CCc1c(C)nc(-n2nc(-c3cccs3)cc2N)[nH]c1=O`, the Percent Effect is -6.28%.

As to `CCNC(=O)CN1CCc2c(Br)ccc(F)c2C1`, the Percent Effect is -1.06%.

As to `CN(C)C(CNC(=O)c1[nH]nc(C2CC2)c1Br)C1CC1` (stereo not given), the Percent Effect is -3.39%.

Take `COc1ccc(Cl)cc1CN(CC(N)=O)C(C)C`: the Percent Effect was -4.14%.

On to `CC(N)C(=O)N1CCC(Oc2cccc(C(F)(F)F)c2)CC1` (stereo not given), for which the Percent Effect was -2.71%.

On to `Cc1cc(C)n(CCCN(C)c2cc(C3CC3)ncn2)n1`, for which the Percent Effect came out at 6.65%.

Take `CN1CCN(CCNC(=O)c2sccc2C2CC2)CC1`: the Percent Effect came to 3.89%.

As for `Cc1ccn(C)c(=O)c1NC(=O)N(C)Cc1cccc(OC(C)C)c1`, the Percent Effect is -92.7%.

On to `CN(CCc1ccccc1)c1cnn(CC2COCCO2)c(=O)c1` (stereo not given), for which the Percent Effect stood at 8.71%.

Take `CC(C)(C)SCCN1CC(=O)N2CC[C@@H](O)C[C@H]2C1=O`: the Percent Effect was 3.02%.

On to `CN(C)C(CNC(=O)OCC(F)(F)F)c1ccsc1` (stereo not given), for which the Percent Effect is -1.15%.

Take `CN(CCc1ncnn1C1Cc2ccccc2C1)C1CCS(=O)(=O)C1` (stereo not given): the Percent Effect was -4.47%.

Consider `CC(=O)Nc1ccc(Oc2cc(C)nc(C3CCNCC3)c2)cc1`, for which the Percent Effect is 0.11%.

Turning to `O=C(c1coc(-c2ccccc2)n1)N1CCCCC1`, the Percent Effect stood at 0.702%.

On to `COc1ccc(C(=O)N2CCN(C(=O)CCCc3cn[nH]c3)CC2)cc1`, for which the Percent Effect worked out at 3.5%.

Consider `CC(C)Oc1cc(N2CCN(Cc3ccsc3)C(CCO)C2)nc(N)n1` (stereo not given), for which the Percent Effect was -13.7%.

`COCCN1CCCC(c2nccnc2-c2cccc(Cl)c2)C1` (stereo not given): the Percent Effect was -11.9%.

On to `O=C(Nc1ccccc1C(=O)NCCN1CCOCC1)c1ccco1`, for which the Percent Effect is -3.24%.

For the molecule `Cc1cc(NC(=O)N2CCN(c3cccs3)CC2)ccc1C(N)=O`, the Percent Effect was found to be 6.86%.

Take `CC(C)c1nnc2n1CCN(Cc1cccc3c1OCCO3)C2`: the Percent Effect was 12.9%.

Consider `Cc1nccn1CCCN1CCCC(c2ccccc2)C1` (stereo not given), for which the Percent Effect is -4.4%.

Consider `Cc1noc(C)c1-c1cccc(C2CCN(S(=O)(=O)N(C)C)CC2)n1`, for which the Percent Effect amounted to 5.6%.

With `CNC(=O)Cc1ccccc1NC(=O)N[C@H]1c2ccccc2C[C@H]1O`, the Percent Effect came to 0.934%.

Take `CC(C)c1nccc(CN(C)Cc2cnn(-c3ccccc3)c2)n1`: the Percent Effect was -5.06%.

As for `CCc1nc(CCNc2ncccc2S(N)(=O)=O)sc1C`, the Percent Effect is -3.81%.

Turning to `CCc1nc(CN(C)C(=O)CSC)no1`, the Percent Effect came out at 1.82%.

With `CC(C)OCCCNC(=O)CN1CCN(c2nccs2)C(C)C1` (stereo not given), the Percent Effect is 13.6%.

As to `CN1CC2(CCN(CCCOCc3ccccc3)CC2)OC1=O`, the Percent Effect is 2.54%.

On to `CN(Cc1ccc(C#N)cc1)C(=O)c1ccn(C)c(=O)c1`, for which the Percent Effect worked out at 5.01%.

For the molecule `Fc1ccccc1OC1CCN(CCn2cc3ccccc3n2)CC1`, the Percent Effect stood at 6.19%.

For the molecule `NC(=O)NC(CC(=O)N1CCc2sccc2C1)c1ccccc1F` (stereo not given), the Percent Effect was found to be 3.63%.

In the case of `Cc1ccc(C2(O)CCN(C(=O)CCn3c(C)cccc3=O)CC2)nc1`, the Percent Effect was -22.2%.

For `CC(CNC(=O)CCn1cncn1)N1CCc2ccccc21` (stereo not given), the Percent Effect was determined as 6.66%.

On to `COCCn1ccnc1C1CCCN(C(=O)CSc2nnc(C)o2)C1` (stereo not given), for which the Percent Effect was found to be 1.51%.

Take `CC(c1ncc(-c2ccccc2)o1)N1CCN(C(=O)C(C)(C)C)CC1` (stereo not given): the Percent Effect turned out to be 12.7%.

The values are drawn from ChEMBL document CHEMBL3988442, “University of Dundee, Small-Polar-MMV Screening Library” (2021).
